How the values were obtained:
Details in all cases: concentration: 1 μM, replicates: in singlicate; n = 1
[1] = system: EPHB6
[2] = system: ERBB2
[3] = system: ERBB3
[4] = system: ERBB4
[5] = system: T1, ERK1
T1 construct: gene MAPK3

[6] = system: T2, ERK2
T2 construct: gene MAPK1

[7] = system: T3, ERK3
T3 construct: gene MAPK6

[8] = system: T4, ERK4
T4 construct: gene MAPK4

[9] = system: T5, ERK5
T5 construct: gene MAPK7

[10] = system: T6, ERK8
T6 construct: gene MAPK15

[11] = system: ERN1
[12] = system: T7, FAK
T7 construct: gene PTK2

[13] = system: FER
[14] = system: FES
[15] = system: FGFR1
[16] = system: FGFR2
[17] = system: FGFR3
[18] = system: FGFR4
[19] = system: FGR
[20] = system: FLT1
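Also: KINOMEscan kinase panel screen.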

COc1ccc(COc2cc(-n3cnc4ccccc43)sc2C(N)=O)cc1 [GSK1024304]
%Inh [1]: 0%
%Inh [2]: 28%
%Inh [3]: 0%
%Inh [4]: 24%
%Inh [5]: 5%
%Inh [6]: 0%
%Inh [7]: 15%
%Inh [8]: 13%
%Inh [9]: 8%
%Inh [10]: 0%
%Inh [11]: 2%
%Inh [12]: 0%
%Inh [13]: 6%
%Inh [14]: 16%
%Inh [15]: 0%
%Inh [16]: 0%
%Inh [17]: 1%
%Inh [18]: 0%
%Inh [19]: 10%
%Inh [20]: 24%

COc1ccc(Nc2nccc(N3CCC(NC(=O)Nc4cccc(C(C)=O)c4)C3)n2)cc1 (centres unmarked) [GSK1379731]
%Inh [1]: 0%
%Inh [2]: 14%
%Inh [3]: 0%
%Inh [4]: 5%
%Inh [5]: 0%
%Inh [6]: 0%
%Inh [7]: 7%
%Inh [8]: 0%
%Inh [9]: 0%
%Inh [10]: 25%
%Inh [11]: 0%
%Inh [12]: 0%
%Inh [13]: 12%
%Inh [14]: 1%
%Inh [15]: 3%
%Inh [16]: 0%
%Inh [17]: 2%
%Inh [18]: 30%
%Inh [19]: 20%
%Inh [20]: 33%

Cc1cccc(Cn2ccn3c(=O)cc(N4CCOCC4)nc23)c1 [GSK2297542]
%Inh [1]: 24%
%Inh [2]: 1%
%Inh [3]: 0%
%Inh [4]: 27%
%Inh [5]: 20%
%Inh [6]: 5%
%Inh [7]: 27%
%Inh [8]: 32%
%Inh [9]: 0%
%Inh [10]: 0%
%Inh [11]: 16%
%Inh [12]: 0%
%Inh [13]: 30%
%Inh [14]: 10%
%Inh [15]: 0%
%Inh [16]: 16%
%Inh [17]: 16%
%Inh [18]: 10%
%Inh [19]: 32%
%Inh [20]: 20%

NS(=O)(=O)CCc1cccc(Nc2nccc(-c3c(-c4cccc(NC(=O)c5c(F)cccc5F)c4)nn4ccccc34)n2)c1 [GSK336735]
%Inh [1]: 97.1%
%Inh [2]: 98.7%
%Inh [3]: 94%
%Inh [4]: 100%
%Inh [5]: 7%
%Inh [6]: 0%
%Inh [7]: 0%
%Inh [8]: 10%
%Inh [9]: 45%
%Inh [10]: 0%
%Inh [11]: 21%
%Inh [12]: 4%
%Inh [13]: 73%
%Inh [14]: 22%
%Inh [15]: 44%
%Inh [16]: 46%
%Inh [17]: 36%
%Inh [18]: 0%
%Inh [19]: 98.8%
%Inh [20]: 99.3%

CC(C)(C)n1cnc2c(N)ncnc21 [SKF-97359]
%Inh [1]: 0%
%Inh [2]: 37%
%Inh [3]: 17%
%Inh [4]: 22%
%Inh [5]: 0%
%Inh [6]: 0%
%Inh [7]: 10%
%Inh [8]: 15%
%Inh [9]: 4%
%Inh [10]: 8%
%Inh [11]: 0%
%Inh [12]: 0%
%Inh [13]: 45%
%Inh [14]: 0%
%Inh [15]: 0%
%Inh [16]: 0%
%Inh [17]: 0%
%Inh [18]: 0%
%Inh [19]: 8%
%Inh [20]: 7%

CCc1nc(-c2cccc(C)c2)c(-c2ccnc(NCc3ccccc3)c2)s1
%Inh [1]: 5%
%Inh [2]: 22%
%Inh [3]: 2%
%Inh [4]: 3%
%Inh [5]: 0%
%Inh [6]: 11%
%Inh [7]: 0%
%Inh [8]: 5%
%Inh [9]: 3%
%Inh [10]: 0%
%Inh [11]: 16%
%Inh [12]: 0%
%Inh [13]: 0%
%Inh [14]: 6%
%Inh [15]: 0%
%Inh [16]: 8%
%Inh [17]: 0%
%Inh [18]: 0%
%Inh [19]: 8%
%Inh [20]: 0%

Cc1c(Cn2c(C)nn3c(=O)cc(N4CCOC(C)C4)nc23)cccc1C(F)(F)F (centres unmarked) [GSK2344444]
%Inh [1]: 0%
%Inh [2]: 0%
%Inh [3]: 0%
%Inh [4]: 0%
%Inh [5]: 0%
%Inh [6]: 0%
%Inh [7]: 0%
%Inh [8]: 11%
%Inh [9]: 0%
%Inh [10]: 26%
%Inh [11]: 24%
%Inh [12]: 0%
%Inh [13]: 25%
%Inh [14]: 0%
%Inh [15]: 3%
%Inh [16]: 0%
%Inh [17]: 4%
%Inh [18]: 0%
%Inh [19]: 0%
%Inh [20]: 25%
